# According to PubChem BioAssay AID372 (MTDP, 2006):
# Out of some 100,000 compounds screened, about 770 (0.77%) were called active. The entries come from a sample that favours actives as a whole. Values without a mark were called inactive. No stated cut-off is given here; in the data, active means inhibition above about 50%; inactive means the rest.
# Target: Gag-Pol polyprotein (Human immunodeficiency virus type 1 group M subtype B (isolate HXB2)) (UniProt P04585)
# Experiment: RNase H inhibition, HIV 1 Gag Pol polyprotein, FRET biochemical assay, screening (AID 372)
# Settings: HIV-1 RT RNase H, FRET RNA/DNA substrate fluorescence; at 10 µM; stronger effect = higher value
row,SMILES,inhibition
1,Cc1ccc(/C=N/NC(=O)c2ccc(F)cc2)s1,7%
2,Cc1ccccc1CNC(=O)c1ccc(N(C)S(=O)(=O)c2ccccc2)cc1,0%
3,CCOc1ccc(CN2CCN(C(=O)c3cccs3)CC2)cc1,5%
4,Cc1ccc2cc(C3=C/C(=C/c4cccc(Br)c4)C(=O)O3)ccc2c1,4%
5,Cc1ccc(N2NC(=O)/C(=C/c3ccc(O)c(O)c3)C2=O)cc1C,52% (active)
6,O=c1nc(/C=C/c2ccc(-c3ccc(Cl)c([N+](=O)[O-])c3)o2)cc(C(F)(F)F)[nH]1,54% (active)
7,Cc1cccc(OCC(=O)Nc2ccc3oc(-c4cccc(I)c4)nc3c2)c1,22%
8,O=[N+]([O-])c1ccccc1S(=O)(=O)NCCSc1ccccc1,33%
9,CC(C)C1=CC(=NS(=O)(=O)c2ccc(Cl)cc2)C=C(C(C)C)C1=O,5%
10,COc1ccc(C(=O)CSc2nnc(-c3ccccc3)n2-c2ccc(Cl)cc2)cc1,6%
11,Cc1ccc(-c2nc3ccccc3s2)cc1NC(=O)c1cc(I)ccc1Cl,15%
12,CCN(CC)C(=O)C1CN(S(=O)(=O)c2ccccc2)CCN1S(=O)(=O)c1ccccc1 (centres undefined),54% (active)
13,NC1=NC(=O)/C(=C/c2ccc(OS(=O)(=O)c3ccc4ccccc4c3)cc2)S1,20%
14,CC(c1ccccc1)C1CC(=O)N(c2ccccc2)C1=O (centres undefined),0%
15,O=C1S/C(=C/c2ccc3c(c2)OCO3)C(=O)N1CN1CCCC1,10%
16,CCOc1ccc(C(=O)NC(=S)Nc2cc(-c3nc4cc(C)ccc4o3)ccc2Cl)cc1,60% (active)
17,Cc1ccc2oc(-c3ccc(NC(=O)/C=C/c4ccccc4)cc3O)nc2c1,22%
18,CCN(CC)c1nc2c(s1)C(=O)CC(C)(C)C2,0%
19,O=C(Cc1ccc(Cl)cc1)Nc1ccc2oc(-c3ccc(Cl)cc3)nc2c1,29%
20,CCOC(=O)C1CCCN(C(=O)N2CCOCC2)C1 (centres undefined),12%
21,Nc1nnc(SCC(=O)Nc2ccccc2Oc2ccccc2)s1,4%
22,O=C(O)Cn1cc(/C=C2\C(=O)NC(=S)N(c3ccccc3F)C2=O)c2ccccc21,55% (active)

row,SMILES,inhibition
1,COc1ccc(C2CC(=O)C3=C(C2)Nc2ccccc2NC3c2c(F)cccc2Cl)cc1 (centres undefined),24%
2,O=C1NC(=O)N(Cc2ccco2)C(=O)/C1=C\c1ccc(-c2cccc(Cl)c2Cl)o1,46%
3,CN1C(=O)CS/C1=N/S(=O)(=O)c1ccc([N+](=O)[O-])cc1,10%
4,COc1ccc(/C=C2\SC(=O)N(Cc3ccccc3)C2=O)cc1OC,44%
5,O=C(/C=C/c1ccco1)Nc1ccc2nn(-c3ccccc3)nc2c1,24%
6,COc1ccc(CNC(=O)CSc2nc3ccccc3[nH]2)cc1,3%
7,CCN1C(=O)/C(=C\c2cccc(O)c2)SC1=S,28%
8,Cc1ccc(/C(O)=C/c2nc3ccc([N+](=O)[O-])cc3oc2=O)o1,10%
9,Cc1ccccc1N1C(=O)/C(=C/c2cccn2-c2ccc(Br)cc2)C(=O)NC1=S,20%
10,Cc1ccc(NC(=O)CC2SC(=Nc3ccccc3)N(c3ccccc3)C2=O)cc1 (centres undefined),5%
11,Cc1ccc(C)c(NC(=S)NC(=O)c2ccc(C)c([N+](=O)[O-])c2)c1,33%
12,Cc1cc([N+](=O)[O-])ccc1-c1ccc(/C=C2/C(=O)NC(=O)N(c3ccccc3)C2=O)o1,17%
13,CCOC(=O)c1c(NC(=S)NC(=O)c2ccccc2)sc2c1CC(C(C)C)OC2 (centres undefined),12%
14,O=C1NC(=S)NC(=O)C1=Cc1ccc(-c2ccc(Cl)cc2[N+](=O)[O-])o1,42%
15,COc1ccc(C)cc1NC(=O)C(=O)NCc1ccccc1,59% (active)
16,O=C(Nc1cc(NC(=O)c2cc(Cl)ccc2Cl)ccc1Cl)c1ccccc1,20%
17,CCOC(=O)/C=C/COc1ccc2oc(-c3ccccc3)c(C(=O)OCC)c2c1,10%
18,O=C(Cc1ccccc1)Nc1ccc2nn(-c3ccc(Cl)cc3)nc2c1,37%
19,CCN(CC)c1ccc(C=Nc2ccccc2C(=O)Nc2ccccc2)c(O)c1,5%
20,Cc1ccc(/C=N/NC(=O)Cc2ccc(Cl)cc2)o1,7%
21,Cc1ccc2oc(-c3ccc(Cl)c(NC(=S)NC(=O)c4ccc(Cl)cc4)c3)nc2c1,48%
22,O=C(Nc1ccccn1)c1ccc2c(c1)C(=O)N(c1cccc3c(N4C(=O)c5ccc(C(=O)Nc6ccccn6)cc5C4=O)cccc13)C2=O,2%

row,SMILES,inhibition
1,Cc1cc(=O)[nH]c(N/N=C/c2cccnc2)n1,0%
2,O=C1NC(=O)N(Cc2ccco2)C(=O)/C1=C/c1ccc(OCCOc2ccccc2)cc1,13%
3,CC(C)=NNC(=O)C(=O)Nc1cccc(Cl)c1,10%
4,COc1ccc(NC(=O)CN(c2c(C)n(C)n(-c3ccccc3)c2=O)S(=O)(=O)c2ccccc2)cc1,4%
5,N=C1S/C(=C\c2ccc(-c3ccc([N+](=O)[O-])cc3)o2)C(=O)N1c1ccc2c(c1)OCO2,12%
6,CCOC(=O)c1cnn2c1NC1=C(CCc3ccccc31)C2C(F)(F)F (centres undefined),58% (active)
7,CCN(CC)c1ccc(/C=N/NC(=O)CCC(=O)Nc2cccc(Cl)c2C)c(O)c1,6%
8,Cc1ccc(OCCOCCN2CCC(C)CC2)cc1,15%
9,COc1ccc(OC)c(N(CC(=O)N(Cc2ccccc2)Cc2ccccc2)S(=O)(=O)c2ccccc2)c1,21%
10,Cc1ccc(C(=O)Nc2sc3c(c2C(N)=O)CCCCCC3)cc1,32%
11,O=C(N/N=C/c1ccc(OC2CSC2)cc1)c1ccccc1,6%
12,COC(=O)C1=C(C(=O)OC)SC2(S1)C(C(=O)OC)=C(C(=O)OC)SC1=C2c2ccccc2N(C)C1(C)C,11%
13,O=C(Nc1ccc2nn(-c3ccc(F)cc3)nc2c1)c1ccc(Cl)c([N+](=O)[O-])c1,52% (active)
14,O=C(CSc1cc(Cl)ccc1Cl)Nc1cccc(C(F)(F)F)c1,9%
15,COc1ccc(C2=CC(=O)C=CC2=O)cc1,75% (active)
16,COc1ccc(NC(=O)c2ccc(CN3CCN(c4ccccc4)CC3)cc2)cc1,9%
17,COc1ccc(-c2nc3cc(NC(=O)c4ccc(C)c([N+](=O)[O-])c4)ccc3o2)cc1OC,3%
18,CCOc1ccc(C(=O)NC(=S)Nc2ccc(C)cc2)cc1Br,11%
19,O=C(CN(c1ccc([N+](=O)[O-])cc1)S(=O)(=O)c1ccccc1)NC1CC2CCC1C2 (centres undefined),13%
20,COc1cccc(C(=O)NC(=S)Nc2ccc(-c3nc4cc(C)ccc4o3)c(O)c2)c1,53% (active)
